Assay outcomes deposited in PubChem BioAssay by National Center for Advancing Translational Sciences (NCATS).
Rows were chosen to be rich in hits. Some 4.7% of all compounds tested hit in one or more screens of this group.
TRHR agonist: qHTS for Small Molecule Agonists and Allosteric Enhancers of Human TRH Receptor: Primary Screen for Agonists | Thyrotropin-releasing hormone receptor (Homo sapiens), P34981 | TRHR cells, calcium flux fluo-8, FDSS agonist mode | activation, % at 2 µM | 360,000 tested, 0.18% active | AID 493084, 2011
Target sequence (P34981 whole entry, looked up): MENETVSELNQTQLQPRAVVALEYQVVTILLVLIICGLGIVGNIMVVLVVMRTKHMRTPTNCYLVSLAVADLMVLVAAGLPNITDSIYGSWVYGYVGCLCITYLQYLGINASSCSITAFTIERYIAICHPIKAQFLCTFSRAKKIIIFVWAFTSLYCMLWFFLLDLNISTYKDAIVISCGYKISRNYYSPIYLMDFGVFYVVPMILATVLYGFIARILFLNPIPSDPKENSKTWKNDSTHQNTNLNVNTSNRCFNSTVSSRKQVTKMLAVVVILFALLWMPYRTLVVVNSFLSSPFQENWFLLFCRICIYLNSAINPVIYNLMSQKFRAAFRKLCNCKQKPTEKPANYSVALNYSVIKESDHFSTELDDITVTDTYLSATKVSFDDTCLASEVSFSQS
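Read-out: compound-evoked intracellular calcium rise in TRHR cells, fluo-8 dye, kinetic FDSS fluorescence at 1 s/cycle following a 10-cycle baseline. Cells cultured overnight before dye loading (30 min–1.5 h, RT).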
D1 antagonist: Antagonist of Human D 1 Dopamine Receptor: qHTS. D(1A) dopamine receptor (Homo sapiens), P21728. HEK293 TREx D1 cells, calcium flux, dopamine EC80; active compounds read low. activity change, negative = inhibition, % at 10 µM. 360,000 tested, 3.2% active. AID 504652, 2011; in the data active = activity change below about -30%
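Kinetic fluorescence of a calcium dye serves as the read-out. D1-expressing Hek293 Trex cells, induced overnight at 30 C, are exposed to compound for 180 s before an EC80 dopamine addition, then read 180 s further.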
D1 ag: Allosteric Agonists of the Human D1 Dopamine Receptor: qHTS; 360,000 tested, 1% active; activation, % at 2 µM; HEK293 T-REx D1 cells, calcium flux, agonist mode; AID 504660, 2011
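Agonism was scored from calcium flux recorded over 180 s (1 read/s) after pintool compound addition, following a 10-cycle baseline. Cells were inducible force-coupled HEK293 TREx D1, plated overnight at 30 C and loaded with no-wash calcium dye.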
D1 potentiator: Potentiators of Human D1 Dopamine Receptor: qHTS. 360,000 tested, 0.036% active. D(1A) dopamine receptor (Homo sapiens), P21728. HEK293 TREx D1 cells, calcium flux, dopamine EC20 potentiation. potentiation, % at 10 µM. AID 504651, 2011; in the data active = potentiation above about 30%
TRHR enhancer: qHTS for Small Molecule Agonists and Allosteric Enhancers of Human TRH Receptor: Primary Screen for Enhancers; Thyrotropin-releasing hormone receptor (Homo sapiens), P34981; 360,000 tested, 0.66% active; enhancement, % at 2 µM; TRHR cells, fluo-8 calcium fluorescence, EC20 TRH enhancement; in the data active = enhancement above about 30%
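TRHR-expressing cells loaded with fluo-8 calcium dye were read kinetically (ex 480/em 530) during compound addition, then stimulated with an EC20 of TRH (10 nM final). Enhancement of the Gq-mediated intracellular calcium response was scored.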
Of the large screens only hits and unclear results are named; the others gave an inactive call. Rule as the data show it, unless noted: active = activation above about 30%; inactive = the rest.

COc1cc(-c2nc3nc[nH]n3c2Nc2ccc(C(C)C)cc2)ccc1O	none
O=C(Nc1cccc(-c2cccc(Cl)c2)c1)C1CCN(Cc2ccc(CO)o2)CC1	none
CC12CCC(=O)N1C(C(=O)NNC(=O)c1ccccc1Cl)CS2 (configuration not stated)	D1 antagonist -52
NS(=O)(=O)c1ccc(NC(=S)NCc2ccc(F)cc2)cc1	none
COc1ccccc1OCCSc1nc2ccc([N+](=O)[O-])cc2s1	D1 antagonist -57
Cn1c(NC(=O)c2cc(-c3ccc4c(c3)OCO4)nc3ccccc23)cc(=O)n(C)c1=O	D1 antagonist -30.5
COc1cccc2c1cc1c(=O)n(CC(=O)NCCCc3ccccc3)nc(C)n12	D1 antagonist -38.8
COC(=O)c1ccc(S(=O)(=O)NC(C)(C)C)n1C	D1 antagonist -37
O=C(N/N=C/c1c(O)n(-c2ccc(Cl)cn2)c(=O)c2ccccc12)C1CC1	none
CCOc1cc(CNCCO)cc(Br)c1OCc1cccs1	D1 ag 33.8
Cc1ccc(S(=O)(=O)N2CCCc3cc(NC(=O)c4ccc(Cl)cc4)ccc32)cc1	none
CCc1ccccc1OC[C@@H](O)CN[C@H]1CCCc2ccccc21	D1 antagonist -52, D1 ag 97
CCOc1ccc(OCC(=O)NCCS(=O)(=O)N2CCN(c3ccccc3F)CC2)cc1	none
COc1ccc(N2CCN(c3ncccc3-c3nc(-c4ccccc4C)no3)CC2)cc1	D1 antagonist -31
O=C(/C=C/c1ccccc1)Nc1nc2n(n1)C(c1ccc(F)cc1)C=C(c1ccccc1)N2 (configuration not stated)	none
Cc1onc(-c2c(Cl)cccc2Cl)c1NC(=O)N1CCSCC1	none
COc1ccc(C2CC(O)(c3ccccc3)Oc3cc(OC)c(OC)c(OC)c32)cc1 (configuration not stated)	D1 antagonist -36.2
COc1cccc(/C=C/C(=O)OCC(=O)Nc2cccc(S(=O)(=O)N3CCCCC3)c2)c1OC	TRHR enhancer 34.3
CCC(=O)c1ccc(OC(=O)Cc2ccc(OC)cc2)cc1	D1 antagonist -33, TRHR enhancer 38
COC(=O)c1cc(Cl)cc(Cl)c1OS(=O)(=O)N(C)C	D1 antagonist -30
C#Cc1cccc(-n2nnc(C(=O)OC)c2-c2ccccc2)c1	none
O=C(CCCN=C1NS(=O)(=O)c2ccccc21)OCC(=O)c1ccccc1	D1 antagonist -30
Cc1ccc(NC(=O)c2cccc3cccnc23)cc1	D1 antagonist -31
COC(=O)c1ccc(NC(=S)NC2CCCCC2C)cc1 (configuration not stated)	none
Brc1ccc(CNCc2cccs2)cc1	none
CN1CCN(C(CNC(=O)Nc2ccc(Cl)cc2)c2ccc(F)cc2)CC1 (configuration not stated)	none
Cc1ccc(-c2noc(-c3ccc(NC4CCCC4)c([N+](=O)[O-])c3)n2)cc1	none
CN1CCN(Cc2c(O)ccc3cc(-c4ccccc4)c(=O)oc23)CC1	none
Cc1ccc(OCCSc2nc(-c3ccccc3C)nc3cc(=O)[nH]n23)cc1Cl	D1 antagonist -62.4
O=C1CC(c2ccc(Cl)cc2)c2cc3c(cc2N1)OCCO3 (configuration not stated)	none
O=C(COc1ccccc1)NCC(c1ccco1)N1CCN(c2ccc(F)cc2)CC1 (configuration not stated)	D1 antagonist -64
COc1cccc(NC(CNS(=O)(=O)c2ccc(Cl)cc2)c2ccccc2)c1 (configuration not stated)	D1 antagonist -34.2
CC(C)Cn1c(SCc2cccc(F)c2)nc2ccsc2c1=O	none
COc1ccc2cc(C(=O)NCc3ccccc3CN3CCCC3)ccc2c1	D1 antagonist -64.2
